The list is not random: actives were taken first. Their share in the collection is about 0.4%.
Cdc42 wt GTP: modulators of GTP binding to wildtype Cdc42, primary screen, biochemical, multiplex bead flow cytometry, Bodipy-GTP; GST-Cdc42 beads; actives lie on both sides; percent activity (GTP binding), % at 10 µM; actives 0.2% (n = 190,000);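 active means percent activity GTP binding at least 20 points away from the 100% baseline, either down as inhibitor or up as activator; inconclusive means compound flagged as likely green fluorescent from well-wide comparison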;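 further: median bead fluorescence of bound Bodipy-FL-GTP at 100 nM; 0% = excess unlabeled GTP control and 100% = no compound control; below 100% means less GTP binding so inhibitor and above means activator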
Target sequence (P60953 whole entry, looked up): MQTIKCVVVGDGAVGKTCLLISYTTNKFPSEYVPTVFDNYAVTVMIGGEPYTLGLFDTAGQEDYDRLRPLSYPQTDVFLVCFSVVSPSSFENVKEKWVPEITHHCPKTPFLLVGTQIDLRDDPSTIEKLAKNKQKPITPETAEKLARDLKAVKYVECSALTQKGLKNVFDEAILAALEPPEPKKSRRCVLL
Rac1 wt GTP bind: wildtype Rac1 GTP binding modulators, primary screen, biochemical, GST-Rac1 beads, flow cytometry, multiplex; GTP binding activity (% of control), % at 10 µM; fluorescent GTP binding; actives lie on both sides; 0 = cold GTP competed, 100 = untreated; Ras-related C3 botulinum toxin substrate 1 (Homo sapiens), P63000; actives 0.27% (n = 190,000);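 active means GTP binding activity at least 20 points away from the 100% control level, either lower or higher; inconclusive means compound flagged as likely green fluorescent, judged across all proteins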
Rab7 wt GTP bind: modulators of GTP binding to Rab7, primary screen, biochemical, wildtype, multiplex bead flow cytometry; GTP binding activity (percent of control), % at 10 µM; actives 0.055% (n = 190,000); GST-Rab7 beads, fluorescent GTP binding; actives lie on both sides; untreated = 100%, excess cold GTP = 0%;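 active means fluorescent GTP binding to Rab7 beads changed by at least 20 points from the 100% baseline, either direction, mostly lower; inconclusive means compound itself probably fluorescent, or too few beads counted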;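 further: median green fluorescence of bound Bodipy-FL-GTP per Rab7 bead population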
Rac1 act GTP bind: GTP binding modulators of activated mutant Rac1, primary screen, biochemical, bead-based flow cytometry, multiplex, fluorescent GTP | Ras-related C3 botulinum toxin substrate 1 (Homo sapiens), P63000 | GST-Rac1 activated beads; actives lie on both sides; 100% means binding = to untreated wells | percent activity (GTP binding), % at 10 µM | actives 0.11% (n = 190,000);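 active means GTP binding at least 20 percentage points away from the 100% baseline, in either direction, so actives lie on both sides; inconclusive means Compound likely fluorescent itself, or too few beads counted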
Rab2A wt mod: modulators of GTP binding to Rab2A wildtype, primary screen, biochemical, dog, bead-based flow cytometry, multiplex | actives 0.19% (n = 190,000) | AID 760, 2007 | GST-Rab2 wt beads, Bodipy-GTP binding | GTP binding activity, % at 10 µM | Ras-related protein Rab-2A (Canis lupus familiaris), P61105;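 active means GTP binding activity at least 20 points away from 100%, either lowered or raised; inconclusive means signal likely due to the compound's own green fluorescence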;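 further: 0% = beads with excess unlabeled GTP and 100% = no-compound control corrected for plate trend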
HRas wt GTP: modulators of GTP binding to HRas wildtype, primary screen, biochemical, bead-based flow cytometry, multiplex. GST-Ras wt beads, Bodipy-FL-GTP binding; actives lie on both sides. GTP binding activity, % at 10 µM. actives 0.14% (n = 190,000);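 active means GTP binding activity at least 20% away from the 100% baseline, either lowered as inhibitor or raised as activator; inconclusive means flagged as likely green fluorescent, judged across all proteins in the well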;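 further: 0% = unlabeled GTP competition control and 100% = no-compound control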
Target sequence (P01112 whole entry, looked up): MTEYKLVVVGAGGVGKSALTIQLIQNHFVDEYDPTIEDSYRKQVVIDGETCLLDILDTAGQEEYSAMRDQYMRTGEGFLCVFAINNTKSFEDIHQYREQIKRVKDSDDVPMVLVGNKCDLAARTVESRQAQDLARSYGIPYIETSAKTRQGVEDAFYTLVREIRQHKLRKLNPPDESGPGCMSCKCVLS
* marks the source's active call; other numbers are inactive results; [ ] = another dose, or the depositor's remark.

How did O=C(C#Cc1cccc([N+](=O)[O-])c1)c1ccccc1 do in these assays?
Cdc42 wt GTP: 78*; Rac1 wt GTP bind: 89; Rab7 wt GTP bind: 92; Rac1 act GTP bind: 78*; Rab2A wt mod: 87; HRas wt GTP: 85

Results for COc1ccc2[nH]c3nc(SCC(=O)Nc4ccc5c(c4)OCO5)nnc3c2c1 ?
Cdc42 wt GTP: 74*; Rac1 wt GTP bind: 87; Rab7 wt GTP bind: 85; Rac1 act GTP bind: 87; Rab2A wt mod: 72*; HRas wt GTP: 74*

Results for CC(C)CN=Cc1c(O)c([N+](=O)[O-])cc2oc3c(c12)CCCC3 ?
Cdc42 wt GTP: 97; Rac1 wt GTP bind: 97; Rab7 wt GTP bind: 95; Rac1 act GTP bind: 94; Rab2A wt mod: 94; HRas wt GTP: 97

What do the screens show for `O=C(NCc1cc(Br)cc(Br)c1OC(=O)c1ccccc1[N+](=O)[O-])c1ccccc1`?
Cdc42 wt GTP: 100; Rac1 wt GTP bind: 100; Rab7 wt GTP bind: 100; Rac1 act GTP bind: 98; Rab2A wt mod: 98; HRas wt GTP: 100

How did N#C/C(=C(/O)COc1ccc(Br)cc1)c1nnc2n1CCCCC2 do in these assays?
Cdc42 wt GTP: 76*; Rac1 wt GTP bind: 78*; Rab7 wt GTP bind: 80; Rac1 act GTP bind: 75*; Rab2A wt mod: 77*; HRas wt GTP: 81

Results for O=[N+]([O-])c1cc2oc3c(c2c(C=NCc2ccccc2)c1O)CCCC3 ?
Cdc42 wt GTP: 74*; Rac1 wt GTP bind: 73*; Rab7 wt GTP bind: 78*; Rac1 act GTP bind: 74*; Rab2A wt mod: 76*; HRas wt GTP: 79*

What do the screens show for `N#C/C(=C\c1ccc(-c2ccc(C(=O)O)cc2)o1)c1nc2ccccc2[nH]1`?
Cdc42 wt GTP: 78*; Rac1 wt GTP bind: 71*; Rab7 wt GTP bind: 87; Rac1 act GTP bind: 80; Rab2A wt mod: 77*; HRas wt GTP: 80

How did Cc1ccc(Nc2n[nH]c(C)c2[N+](=O)[O-])c(C)c1 do in these assays?
Cdc42 wt GTP: 116; Rac1 wt GTP bind: 111; Rab7 wt GTP bind: inconclusive; Rac1 act GTP bind: inconclusive; Rab2A wt mod: 192*[activator]; HRas wt GTP: 154*[activator]

How did COc1cc(N=c2oc3c(C)ncc(CO)c3cc2C(N)=O)cc(OC)c1OC do in these assays?
Cdc42 wt GTP: 68*; Rac1 wt GTP bind: 64*; Rab7 wt GTP bind: 91; Rac1 act GTP bind: 83; Rab2A wt mod: 67*; HRas wt GTP: 68*

Results for Cc1nn(Cc2ccccc2)c(Cl)c1C(=O)NCc1ccco1 ?
Cdc42 wt GTP: 101; Rac1 wt GTP bind: 99; Rab7 wt GTP bind: 98; Rac1 act GTP bind: 97; Rab2A wt mod: 103; HRas wt GTP: 102

What do the screens show for `COc1cc(/C=N/Nc2nnc3c(n2)[nH]c2ccccc23)ccc1O`?
Cdc42 wt GTP: 94; Rac1 wt GTP bind: 86; Rab7 wt GTP bind: 85; Rac1 act GTP bind: 93; Rab2A wt mod: 79*; HRas wt GTP: 83

How did Cc1nc(Nc2cccc(C(C)O)c2)c2nnn(Cc3ccccc3F)c2n1 (centres undefined) do in these assays?
Cdc42 wt GTP: 98; Rac1 wt GTP bind: 100; Rab7 wt GTP bind: 94; Rac1 act GTP bind: 96; Rab2A wt mod: 96; HRas wt GTP: 97

What do the screens show for `CCOC(=O)N1CCC(N2C(=O)c3ccccc3C2Nc2ccc(S(=O)(=O)N(CC)CC)cc2)CC1` (centres undefined)?
Cdc42 wt GTP: 97; Rac1 wt GTP bind: 101; Rab7 wt GTP bind: 97; Rac1 act GTP bind: 96; Rab2A wt mod: 95; HRas wt GTP: 97

What do the screens show for `O=c1c2ccccc2nc2c3ccccc3c(NCc3cccnc3)nn12`?
Cdc42 wt GTP: 72*; Rac1 wt GTP bind: 69*; Rab7 wt GTP bind: 86; Rac1 act GTP bind: 84; Rab2A wt mod: 72*; HRas wt GTP: 75*

Results for O=C(O)c1ccccc1CSc1ncccc1C(=O)O ?
Cdc42 wt GTP: 94; Rac1 wt GTP bind: 97; Rab7 wt GTP bind: 94; Rac1 act GTP bind: 93; Rab2A wt mod: 93; HRas wt GTP: 94

How did Cn1ncc(N=Cc2ccc([N+](=O)[O-])cc2)c1C(=O)Nc1ccccc1 do in these assays?
Cdc42 wt GTP: 99; Rac1 wt GTP bind: 99; Rab7 wt GTP bind: 101; Rac1 act GTP bind: 96; Rab2A wt mod: 95; HRas wt GTP: 97

How did O=C(CSc1ccc2nnc(-c3cccs3)n2n1)N1CCCC1 do in these assays?
Cdc42 wt GTP: 82; Rac1 wt GTP bind: 73*; Rab7 wt GTP bind: 96; Rac1 act GTP bind: 88; Rab2A wt mod: 85; HRas wt GTP: 84

What do the screens show for `Cc1ccc(/C=C/C(=O)c2ccccc(=O)c2O)cc1C`?
Cdc42 wt GTP: 78*; Rac1 wt GTP bind: 82; Rab7 wt GTP bind: 87; Rac1 act GTP bind: 74*; Rab2A wt mod: 81; HRas wt GTP: 84

Results for COc1ccc(-n2cc(-c3ccccc3)c3c(N4CCOCC4)ncnc32)cc1 ?
Cdc42 wt GTP: 97; Rac1 wt GTP bind: 99; Rab7 wt GTP bind: 94; Rac1 act GTP bind: 98; Rab2A wt mod: 96; HRas wt GTP: 97

What do the screens show for `COc1ccc2cc(C)c3nnc(SCc4cccnc4)n3c2c1`?
Cdc42 wt GTP: 79*; Rac1 wt GTP bind: 86; Rab7 wt GTP bind: 95; Rac1 act GTP bind: 90; Rab2A wt mod: 83; HRas wt GTP: 82

What do the screens show for `COc1ccc(CNC(=O)c2ccccc2C(=O)O)cc1`?
Cdc42 wt GTP: 103; Rac1 wt GTP bind: 110; Rab7 wt GTP bind: 101; Rac1 act GTP bind: 106; Rab2A wt mod: 102; HRas wt GTP: 100

How did CC(=O)Nc1ccc(-c2nnn(CC(=O)Nc3ccc4c(c3)OCO4)n2)cc1Cl do in these assays?
Cdc42 wt GTP: 94; Rac1 wt GTP bind: 96; Rab7 wt GTP bind: 107; Rac1 act GTP bind: 93; Rab2A wt mod: 99; HRas wt GTP: 98

How did CCOc1ccccc1CNCc1ccc(F)cc1 do in these assays?
Cdc42 wt GTP: 110; Rac1 wt GTP bind: 100; Rab7 wt GTP bind: 105; Rac1 act GTP bind: 94; Rab2A wt mod: 104; HRas wt GTP: 96

How did O=C(OCc1ccccc1)c1cccnc1Cl do in these assays?
Cdc42 wt GTP: 94; Rac1 wt GTP bind: 96; Rab7 wt GTP bind: 106; Rac1 act GTP bind: 93; Rab2A wt mod: 99; HRas wt GTP: 98

Bioassay records: PubChem, NMMLSC
